The full ranking holds about 68,000 sequences; the median of “fluorescence intensity (a.u.)” is about 9,100, and the highest 2% start at about 16,000. The full list was thinned out, with the highest values kept by preference.

OsWRKY34, sequence (Q0JBA9 entry or part of it): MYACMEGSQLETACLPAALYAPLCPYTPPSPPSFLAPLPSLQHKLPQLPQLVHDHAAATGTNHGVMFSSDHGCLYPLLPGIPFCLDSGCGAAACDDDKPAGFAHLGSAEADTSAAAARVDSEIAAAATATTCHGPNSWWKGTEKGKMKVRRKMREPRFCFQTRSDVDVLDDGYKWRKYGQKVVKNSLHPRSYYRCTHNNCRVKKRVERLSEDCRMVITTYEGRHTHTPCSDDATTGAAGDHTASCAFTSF

The assay addresses OsWRKY34 (Oryza sativa, UniProt Q0JBA9 1-250). Description: protein-binding microarray (RPBM); PBS, 2% BSA, 51.3 ng/ul salmon testes DNA, 50 uM zinc acetate, 200 nM TF, 25 C, 1 h; high values mean tight binding. As to conditions: protein: recombinant; tags: N-terminal polyhistidine and DsRed monomer fusion (pET32a); label: CyDye5-dUTP incorporated in the synthesized complementary strand; 3' TTTTT single-stranded linker to array surface; dsDNA, one strand shown. Put shortly:
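The binding signal is fluorescence intensity per array feature (arbitrary units). Readings came from an Axon 4000B scanner after a washed, 2% BSA-blocked, double-stranded custom Agilent array had been incubated for 1 h at 25 °C with 200 nM protein and 50 µM zinc acetate. The protein was a Ni–NTA-purified transcription factor fused N-terminally to polyhistidine and DsRed, expressed in E. coli BL21-CodonPlus.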
For “TGTTCTGCCAGCCAATCCAGATCGCCCTCGTATGCACGCTCGGAGTCACCTAGTGCAG”, the binding signal is 8890 fluorescence intensity (a.u.).

For “TGGTTTGCATCTCTTCTTGCTCTTTGGAGGATTTACTACTCGGAGTCACCTAGTGCAG”, the binding signal was 9510 fluorescence intensity (a.u.).

Take “CTATATATAAACGAGCACATCTCGTCGTCCCTCGCCATTCCGGAGTCACCTAGTGCAG”: the binding signal was 10400 fluorescence intensity (a.u.).

Regarding “CAGCCGCCCTACGTCAGCCAAGTCCAACGACAACGCCCAACGGAGTCACCTAGTGCAG”, the binding signal is 8200 fluorescence intensity (a.u.).

On to “AAATATTTGACCGTTCGTTTATTATTTTTATTTTTTTTACCGGAGTCACCTAGTGCAG”, for which the binding signal is 12200 fluorescence intensity (a.u.).

For “AACCCTCGCTTTCTTTGATAATCATTCCTAACTGCCTGGTCGGAGTCACCTAGTGCAG”, the binding signal was 8170 fluorescence intensity (a.u.).

“TATGCTTCATCTGTTCTTCTACATTGTTATCTACTATCTGCGGAGTCACCTAGTGCAG”: the binding signal was 10100 fluorescence intensity (a.u.).

Take “TCGTGTTGGTGGTGGTGGTGGTGTGCGGGCGGGCGGGCGCCGGAGTCACCTAGTGCAG”: the binding signal is 33300 fluorescence intensity (a.u.).

Consider “TGTTATTGTCCTGTATCAGTCCCGTGCTGTTTTTCTCTTTCGGAGTCACCTAGTGCAG”, for which the binding signal was 13000 fluorescence intensity (a.u.).

As to “GTTTCAAAATGTTTGACACCGTTGACTTTTTAGTACGTGTCGGAGTCACCTAGTGCAG”, the binding signal was 22500 fluorescence intensity (a.u.).

With “CTTCTTATCTCCCATATCTTAGGGTGTGTTTCGTTTTATGCGGAGTCACCTAGTGCAG”, the binding signal is 8050 fluorescence intensity (a.u.).

Turning to “GTATACCTGCGCGTATACGGATGTTTTCGGCGTACATTAACGGAGTCACCTAGTGCAG”, the binding signal was 8390 fluorescence intensity (a.u.).

In the case of “ACACACCGCGGGTTGGAGGAGGAGGAGGAGGAGGTAGGGGCGGAGTCACCTAGTGCAG”, the binding signal was 10500 fluorescence intensity (a.u.).

For the sequence “ATGTTTACGTGCAACACATTATGGTTCTCTTCTCTGTAAACGGAGTCACCTAGTGCAG”, the binding signal is 8230 fluorescence intensity (a.u.).

For “GGCTCGTCGGAGTAGGGGCGCTCGGGGTATGGGGCTCGGCCGGAGTCACCTAGTGCAG”, the binding signal was 20400 fluorescence intensity (a.u.).

Take “GCTGCTGGTGGTGGTAGTAGGACTTGGGGCTCGTGTTGTGCGGAGTCACCTAGTGCAG”: the binding signal is 9720 fluorescence intensity (a.u.).

In the case of “ATAAATGACGCCGTTGATTTTTTCTCACATGTTTGACCATCGGAGTCACCTAGTGCAG”, the binding signal was 10500 fluorescence intensity (a.u.).

Take “TCAACTGTACTGTACTCCACTCGCCGCACACACTGACACACGGAGTCACCTAGTGCAG”: the binding signal was 11200 fluorescence intensity (a.u.).

“GATTGGGCGATTTCATCTTCTTCTTGGCCTTGAGGCGGTACGGAGTCACCTAGTGCAG”: the binding signal was 10000 fluorescence intensity (a.u.).

For “AATAGATGACATTGTTGACTTATTCTTACATGTTTGCCCACGGAGTCACCTAGTGCAG”, the binding signal was 9350 fluorescence intensity (a.u.).

“ACATACCTCGTGCGGCCAGTCGCCTGTTACAAACTCCATTCGGAGTCACCTAGTGCAG”: the binding signal was 8270 fluorescence intensity (a.u.).

Consider “TCAGTGGACTCGGTTCTGTTTTTTTGTCACTCCACTGGCACGGAGTCACCTAGTGCAG”, for which the binding signal was 9610 fluorescence intensity (a.u.).

Turning to “ATATATATATATATATATATATATATATATATGCAGCATGCGGAGTCACCTAGTGCAG”, the binding signal was 13100 fluorescence intensity (a.u.).

Regarding “AGGAGAGAAAGGAAGGTGGTGTGGGTGGTTGGTGGTGGTGCGGAGTCACCTAGTGCAG”, the binding signal was 10300 fluorescence intensity (a.u.).

In the case of “GGAGGAGTACGACGGGGTGGGAGCGGCGGTGGGTGGGATGCGGAGTCACCTAGTGCAG”, the binding signal was 11500 fluorescence intensity (a.u.).

Turning to “GGGTTGGTTCCTGCCTCTCGAGTCTCAGCAAGTGTGTCACCGGAGTCACCTAGTGCAG”, the binding signal is 11500 fluorescence intensity (a.u.).

For the sequence “TATTAGTGGTATATATCCCTATCAGTCATTCTGCTTGCTTCGGAGTCACCTAGTGCAG”, the binding signal was 9260 fluorescence intensity (a.u.).

Regarding “CAATCACATCCGCGCGCATTTGGCCTGCGCCTTCAAATTTCGGAGTCACCTAGTGCAG”, the binding signal is 12700 fluorescence intensity (a.u.).

For the sequence “GTGTAGGAGTAGTTAGGGTTGTTGCTTGTTGGAGGGAAAACGGAGTCACCTAGTGCAG”, the binding signal was 9460 fluorescence intensity (a.u.).

For “ATTGAGATAGAGGGAGTGGTTGGGATGGTGAAGTTGCTATCGGAGTCACCTAGTGCAG”, the binding signal is 9450 fluorescence intensity (a.u.).

In the case of “TACACCCTTGGGCCCACCTGTCAACCTCTCACCCTATATTCGGAGTCACCTAGTGCAG”, the binding signal is 11900 fluorescence intensity (a.u.).

“CTATATATTTACCCACTGTATACCTCTGTCATGAAAGCATCGGAGTCACCTAGTGCAG”: the binding signal was 11500 fluorescence intensity (a.u.).

Consider “AGTGTCTGACACTACTTAAGAAACCATAGCAGTGCTAAAGCGGAGTCACCTAGTGCAG”, for which the binding signal is 31200 fluorescence intensity (a.u.).

As for “AAACATGTTTAAAAAAGTCAACGGCGTCAAACATTTAGGGCGGAGTCACCTAGTGCAG”, the binding signal is 13800 fluorescence intensity (a.u.).

Consider “GGCGTGTTGTGTTCGGGTGGGTGCTGCGCAGGCTGCTGTACGGAGTCACCTAGTGCAG”, for which the binding signal was 17300 fluorescence intensity (a.u.).

With “ACAGCCGCGTCGCCGCTTGTCCGCCTGCGCTCGTTCTCGCCGGAGTCACCTAGTGCAG”, the binding signal was 9640 fluorescence intensity (a.u.).

As to “AGGCTATCGTATGACTTTCTTCTGCTTTCATTTGTGTTCACGGAGTCACCTAGTGCAG”, the binding signal is 15300 fluorescence intensity (a.u.).

On to “GTACATGCATTATCCATATCTCTAAATTTAGCAATCACTTCGGAGTCACCTAGTGCAG”, for which the binding signal was 9480 fluorescence intensity (a.u.).

Turning to “CAGGGTTTGGATGTGGATATGGTTTCTTCAAGGGTATTTTCGGAGTCACCTAGTGCAG”, the binding signal was 16400 fluorescence intensity (a.u.).

Regarding “AACAGTTGACGCAGGTGGCAGAGTTGCTAGTTCTTGCCCTCGGAGTCACCTAGTGCAG”, the binding signal was 61500 fluorescence intensity (a.u.).

For “TCCCACCCGTTTTTATTTTTCTCGGTGGTTAACTTATCTTCGGAGTCACCTAGTGCAG”, the binding signal is 8170 fluorescence intensity (a.u.).

For the sequence “AGTTTTGCACTGTTTATGTCTCACGTTTGACCGTTCGTTTCGGAGTCACCTAGTGCAG”, the binding signal is 11400 fluorescence intensity (a.u.).

These data come from article PMC7819943, “Rice protein-binding microarrays: a tool to detect cis-acting elements near promoter regions in rice”.
